Experimental findings from the supplement of paper PMC10646978 are described below.

± gives the standard deviation.

The assay relates to RAW-Dual (murine macrophage reporter line). Put plainly: IRF reporter (Lucia luciferase) activity fold change vs agonist alone; higher = enhanced IRF activity. The note with it: modulator concentration 10 µM; agonist: LPS 0.1 ug/mL. The procedure, abridged: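 In 384-well plates holding 50 000 RAW-Dual murine macrophage reporter cells per well, compound at 10 μM final was pre-incubated for 1 hour at 37 °C, after which a PRR agonist was added overnight. Supernatant SEAP read with QUANTI-Blue at 620 nm absorbance reported NF-κB, and Lucia luciferase read with QUANTI-Luc luminescence reported IRF. Fold change values come from dividing each reporter signal by the mean of agonist-only control wells on the same plate, averaged over replicate plates with propagated errors.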
Take `Cc1ccc(F)c(NC(=O)Nc2ccc(-c3cccc4[nH]nc(N)c34)cc2)c1`: the IRF reporter is 1.04 ± 0.22.
The result for `CCN(CC)C(=O)N1CCN(C)CC1.O=C(O)CC(O)(CC(=O)O)C(=O)O` reads 1.23 ± 0.23.
For the molecule `O=S(=O)(Nc1ccnc2ccccc12)c1ccccc1`, the IRF reporter is 1.12 ± 0.11.
`CC(C)C(=O)c1c(C(C)C)nn2ccccc12`: the IRF reporter is 0.938 ± 0.031.
On to `CCC1OC(=O)C(C)C(OC2CC(C)(OC)C(O)C(C)O2)C(C)C(OC2OC(C)CC(N(C)C)C2O)C(C)(O)CC(C)CN(C)C(C)C(O)C1(C)O` (centres undefined), for which the IRF reporter was determined as 0.948 ± 0.11.
For the molecule `O=C(Nc1ccc(NS(=O)(=O)c2ccccc2)cc1)c1ccco1`, the IRF reporter was found to be 0.818 ± 0.035.
Then `O=C(CSC1CC(=O)N(c2ccc(C(=O)O)cc2)C1=O)Nc1ccc(F)cc1` (centres undefined), with 1.25 ± 0.15; and `CC1ON(c2ccc(Cl)c(Cl)c2)C(=O)NC1=O` (centres undefined), with 1.27 ± 0.2.
Then `CCN(CC)c1ccc(C=NNc2cc(N3CCOCC3)nc(N3CCOCC3)n2)cc1`, with 1.28 ± 0.23; and `COC(CNS(=O)(=O)c1ccccc1Br)c1ccc(C)s1` (centres undefined), with 0.965 ± 0.058.
The result for `CN(C)CC/C=C1\c2ccccc2COc2ccccc21.Cl` reads 0.73 ± 0.14; that for `O=c1cccnn1CC1CN(c2ncc(Br)cn2)C1`, 0.966 ± 0.17.
In the case of `CCOC(=O)C1=C(C)NC(C)=C(C(=O)OCC)C1c1ccc(F)cc1`, the IRF reporter was 0.987 ± 0.059.
As to `C#CCCCCCCCCCCCC(O)CC(O)COC(C)=O` (centres undefined), the IRF reporter came out at 1.17 ± 0.19.
For the molecule `O=C(O)c1nn(-c2ccccc2)c(=O)c2ccccc12`, the IRF reporter was determined as 0.953 ± 0.086.
The result for `Cc1nnc(C(=O)NC(C)(C)c2nc(C(=O)NCc3ccc(F)cc3)c(O)c(=O)n2C)o1` reads 1.27 ± 0.15; that for `OC(Cn1cncn1)(Cn1cncn1)c1ccc(F)cc1F`, 1.46 ± 0.096; that for `Cn1c(=O)[nH]c2nnc(-c3cccnc3)nc2c1=O`, 1.22 ± 0.12.
In the case of `Cc1c(C#N)sc2nc(-c3ccccc3)nc(N=CN(C)C)c12`, the IRF reporter stood at 0.971 ± 0.078.
Consider `CCC[C@@H]1C[C@@H](C(=O)N[C@@H]([C@H]2O[C@H](SC)[C@H](OP(=O)(O)O)[C@@H](O)[C@H]2O)[C@H](C)Cl)N(C)C1`, for which the IRF reporter worked out at 1.01 ± 0.09.
The result for `Cc1nc2n(c(=O)c1CCN1CCC(c3noc4cc(F)ccc34)CC1)CCCC2O` (centres undefined) reads 1.26 ± 0.14; that for `Cc1cc(C(=O)O)n[nH]1`, 1.24 ± 0.14.
In the case of `N=C(N)Nc1ccc(Cl)cc1`, the IRF reporter was found to be 0.986 ± 0.058.
With `COC(=O)C1=CN(CC2CCCO2)C=C(C(=O)OC)C1c1ccc(Cl)cc1` (centres undefined), the IRF reporter worked out at 1.04 ± 0.13.
Consider `COc1ccc(OC)c(Nc2nc(-c3c(C)nc4ncccn34)cs2)c1`, for which the IRF reporter amounted to 0.381 ± 0.035.
Then `Nc1ncn([C@@H]2O[C@H](CO)[C@@H](O)[C@H]2O)c(=O)n1`, with 0.433 ± 0.049; and `O=Cc1ccc(OCc2cccc([N+](=O)[O-])c2)c(Br)c1`, with 1.4 ± 0.09; and `C=C(C)COc1ccc(-c2ncncc2-c2ccccc2)c(O)c1`, with 1.14 ± 0.17.
Consider `CC(=O)c1ccc(NC(=O)c2ccccc2C(=O)O)cc1`, for which the IRF reporter came to 1.14 ± 0.13.
Then `O=c1ccc2cc(O)c(O)cc2o1`, with 1.34 ± 0.2; and `Cc1ccsc1C(=CCCN1CCC[C@@H](C(=O)O)C1)c1sccc1C`, with 0.961 ± 0.05.
Then `Br.CCCc1cc(-c2nc(-c3ccc(C)cc3)cs2)ccn1`, with 1.3 ± 0.22; and `CCCCc1oc2ccccc2c1C(=O)c1cc(I)c(OCCN(CC)CC)c(I)c1.Cl`, with 1.6 ± 0.12; and `CNC1CCC(c2ccc(Cl)c(Cl)c2)c2ccccc21.Cl` (centres undefined), with 1.94 ± 0.19.
Regarding `CN(C)CC/C=C1/c2ccccc2Sc2ccc(Cl)cc21`, the IRF reporter stood at 1.08 ± 0.19.
`c1ccc(-c2ccc(C(c3ccccc3)n3ccnc3)cc2)cc1` (centres undefined): the IRF reporter is 1.31 ± 0.076.
The result for `Cc1[nH]c2ccccc2c1CCNCc1ccc(/C=C/C(=O)NO)cc1` reads 0.355 ± 0.032; that for `O=C(Nc1ccc(Br)cc1)c1cccc(S(=O)(=O)NC2CCCCC2)c1`, 1.04 ± 0.14; that for `CCC(C(=O)N1CCC2(CC1)CC2(F)F)c1ccccc1` (centres undefined), 1.19 ± 0.24.
